Among the data in PubChem BioAssay (NCI) are growth values, retold here.

The panel holds about 83,000 compounds, 20% with a hit somewhere; the sample as a whole holds those more often.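 The endpoint reported here, percent growth, reads 100 for growth as untreated, 0 for no net growth and -100 for all cells dead.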 Values without a mark were called inactive. Activity calls are given as the source filed them. The calls were made as follows: active = growth percent below 10; inactive = the rest.

Test systems include HCT-15 colon; HT29 colon; SNB-75 CNS; SNB-19 CNS; U251 CNS; PC-3 prostate; SK-MEL-5 melanoma; UACC-62 melanoma; LOX IMVI melanoma; SK-MEL-28 melanoma.
Common to all, as to test: NCI-60 one-dose screen, 48 h (100 = growth as untreated, 0 = no growth, -100 = all killed)
Conditions in all cases: 10 µM unless noted

Regarding `C=C1C(=O)O[C@@H]2C3C(=C(C)CC[C@@H]12)CC1O[C@]13C` (stereo not given in full), the growth in the assay on HCT-15 colon was 50.4% [6.75 µM]; in the assay with HT29 colon, 85.5% [6.75 µM]; in the assay with SNB-75 CNS, 86.1% [6.75 µM]; in the assay with SNB-19 CNS it was 92.8% [6.75 µM]; in the assay with U251 CNS it was 90.3% [6.75 µM]; in the assay with PC-3 prostate it was 85.2% [6.75 µM]. The growth in the assay with SK-MEL-5 melanoma is 55.6% [6.75 µM]; in the assay with UACC-62 melanoma, 74.6% [6.75 µM]; with LOX IMVI melanoma, 51.8% [6.75 µM]; with SK-MEL-28 melanoma it was 90.4% [6.75 µM].
Regarding `CC(=O)O[C@H]1CC[C@]2(C)[C@H]3CC=C4[C@@H]5CC(C)(C)CC[C@]5(C(=O)N5CCN(CCC#N)CC5)CC[C@@]4(C)[C@]3(C)CC[C@H]2C1(C)C`, the growth with HCT-15 colon is 20.3%; in the assay with HT29 colon it was 12.4%; with SNB-75 CNS, 53.8%; in the assay on SNB-19 CNS, 63.2%; with U251 CNS it was 12.4%; with PC-3 prostate it was 19.5%. The growth is 7.89% (active) with SK-MEL-5 melanoma, 38% with UACC-62 melanoma, 20% with LOX IMVI melanoma and 52.2% in the assay on SK-MEL-28 melanoma.
Consider `O=C(/C=C/c1cccc(Oc2ccccc2)c1)c1ccc(Nc2nc(Nc3ccc(F)cc3)nc(Nc3ccc(Cl)cc3)n2)cc1`, for which the growth is 109% with HCT-15 colon; 101% in the assay on HT29 colon; 92.5% with SNB-75 CNS; 108% in the assay with SNB-19 CNS; 101% with U251 CNS; 94% in the assay on PC-3 prostate. Also, the growth was 96.4% in the assay on SK-MEL-5 melanoma, 105% in the assay on UACC-62 melanoma, 108% in the assay on LOX IMVI melanoma and 112% with SK-MEL-28 melanoma.
As for `COc1ccc(-c2nc3c(c(-c4ccc(Cl)cc4)nn3-c3ccccc3)c(-c3ccccc3)c2C#N)cc1`, the growth with HCT-15 colon is 109%; in the assay with HT29 colon, 101%; with SNB-75 CNS it was 85.7%; in the assay on SNB-19 CNS, 103%; in the assay with U251 CNS, 99.6%; in the assay on PC-3 prostate it was 91.3%. Further, the growth with SK-MEL-5 melanoma was 100%; with UACC-62 melanoma, 98.5%; in the assay with LOX IMVI melanoma, 101%; in the assay on SK-MEL-28 melanoma, 108%.
With `CCn1cc(C(=O)N/N=C/c2ccccc2)c(=O)c2cc(F)c(N3CCNC(C)C3)c(F)c21` (stereo not given), the growth is -86.5% (active) with HCT-15 colon; -92% (active) with HT29 colon; 92.8% in the assay with SNB-75 CNS; 18.9% with SNB-19 CNS; -92.3% (active) in the assay on U251 CNS; 48.9% in the assay on PC-3 prostate. Further, the growth with SK-MEL-5 melanoma was 11.9%; with UACC-62 melanoma, -27.9% (active); in the assay on LOX IMVI melanoma, -87.3% (active); in the assay on SK-MEL-28 melanoma, -78.8% (active).
`CCCC(O)Cn1ncc(C(=O)OCC)c1NC(=O)NCc1cccc(C(F)(F)F)c1` (stereo not given): the growth in the assay with HCT-15 colon was 104%; in the assay with HT29 colon, 85.9%; in the assay on SNB-75 CNS, 101%; in the assay on SNB-19 CNS, 104%; in the assay on U251 CNS, 105%; with PC-3 prostate it was 64.7%. Further, the growth in the assay on SK-MEL-5 melanoma was 93.6%; in the assay with UACC-62 melanoma, 80.1%; in the assay on LOX IMVI melanoma it was 87.5%; in the assay on SK-MEL-28 melanoma, 105%.
`O=[N+]([O-])c1ccccc1Nc1ccc2ccccc2c1`: the growth was 93.5% in the assay on HCT-15 colon; 94.1% in the assay with HT29 colon; 62.9% with SNB-75 CNS; 89.8% in the assay with SNB-19 CNS; 92.7% in the assay with U251 CNS; 92.3% with PC-3 prostate. For the same compound, the growth with SK-MEL-5 melanoma is 98.6%; in the assay with UACC-62 melanoma, 79.5%; in the assay on LOX IMVI melanoma, 92.5%; in the assay on SK-MEL-28 melanoma, 101%.
As to `Cc1ccc(O)c(NC(=O)c2cccc(Nc3ccnc(C(F)(F)F)c3)c2)c1`, the growth was 80% in the assay on HCT-15 colon; 101% with HT29 colon; 85% with SNB-75 CNS; 90.5% in the assay on SNB-19 CNS; 83.6% with U251 CNS; 68% with PC-3 prostate. The growth is 20.7% with SK-MEL-5 melanoma, 30.8% in the assay on UACC-62 melanoma, 66.9% in the assay on LOX IMVI melanoma and 100% in the assay with SK-MEL-28 melanoma.
`CC12OC(CC(O)C1O)n1c3ccccc3c3c4c(c5c6ccccc6n2c5c31)C(=O)N(CCN1CCCC1)C4=O` (stereo not given): the growth in the assay with HCT-15 colon is 10.5%; with HT29 colon, 5.08% (active); in the assay on SNB-75 CNS, 10.2%; in the assay with SNB-19 CNS, 13.4%; in the assay on U251 CNS, 11.8%; in the assay on PC-3 prostate it was 20.8%. The growth in the assay on SK-MEL-5 melanoma was 28.9%; in the assay on UACC-62 melanoma it was 19.3%; in the assay with LOX IMVI melanoma, -2.77% (active); in the assay on SK-MEL-28 melanoma, 63%.
As to `CN(C)c1ccc(/C=C2\C=C(c3nc4ccccc4s3)OC2=O)cc1`, the growth was 102% in the assay with HCT-15 colon; 98.2% with HT29 colon; 87.2% with SNB-75 CNS; 95.3% in the assay with SNB-19 CNS; 98.4% with U251 CNS; 78.5% in the assay on PC-3 prostate. Besides, the growth with SK-MEL-5 melanoma was 96.4%; in the assay on UACC-62 melanoma, 75.4%; in the assay on LOX IMVI melanoma it was 91%; in the assay with SK-MEL-28 melanoma, 106%.
As to `c1ccc(Cn2cc3c(c2-c2ccccc2)CCc2cnoc2-3)cc1`, the growth in the assay on HCT-15 colon is 48.6%; with HT29 colon, 30.1%; with SNB-75 CNS, 4.38% (active); with SNB-19 CNS, 70.6%; in the assay on U251 CNS, 55.5%; with PC-3 prostate, 82.5%. Moreover, the growth in the assay with SK-MEL-5 melanoma is 78.8%; in the assay on UACC-62 melanoma, 43.1%; with LOX IMVI melanoma, 66.1%; with SK-MEL-28 melanoma it was 59.5%.
As to `COc1ccc(-c2nc3ccc(C)cc3c3c2c(=O)n(C)c(=O)n3C)cc1OC`, the growth in the assay with HCT-15 colon is 108%; in the assay with HT29 colon it was 108%; with SNB-75 CNS, 92.9%; in the assay on SNB-19 CNS, 98.7%; in the assay with U251 CNS, 96.9%; with PC-3 prostate, 97.5%. Further, the growth in the assay on SK-MEL-5 melanoma was 103%; with UACC-62 melanoma, 89.5%; with LOX IMVI melanoma it was 95.6%; in the assay with SK-MEL-28 melanoma, 112%.
Turning to `COc1ccc(C/C(C)=C(\c2ccc(Cl)cc2)c2ccc(OCCCN(C)C)cc2)cc1`, the growth was 27.3% with HCT-15 colon; 13.6% in the assay on HT29 colon; 72.4% in the assay on SNB-75 CNS; 86.7% with SNB-19 CNS; 46.4% with U251 CNS; 68.7% in the assay with PC-3 prostate. For the same compound, the growth was 78.3% in the assay on SK-MEL-5 melanoma, 94.5% in the assay with UACC-62 melanoma, 73.1% in the assay on LOX IMVI melanoma and 80.8% in the assay with SK-MEL-28 melanoma.
